Laboratory results as given in PubChem BioAssay AID1645886 (National Center for Advancing Translational Sciences (NCATS), 2021).
The whole screen tested about 16,000 compounds, of which about 260 (1.6%) were called active. Another 14% or so got no clear call; they are omitted. Calls follow the shape of the dose curve; as a rule, active = well fitted inhibition curve with a large enough effect; inconclusive = small, poorly fitted or top-dose-only effect; inactive = no such curve, though single readings can be large or run the other way. The full list was thinned out, with actives kept by preference. Where a structure was tested more than once in an assay, its records may differ in their call. Where a SMILES comes first, the peptide text is derived from it. Bridges are numbered along the chain shown (N, C = ends). [ ]: non-standard residue; d: D form. The star is where a group is joined. X4 = CC[C@H](C)CCCCC(=O)*; Dab = NCC[C@H](N)C(=O)O

biological target: Rap guanine nucleotide exchange factor 4 (Homo sapiens) (UniProt Q8WZA2); assay: Validation qHTS for antagonist of cAMP-regulated guanine nucleotide exchange factor 4 (EPAC2); conditions: EPAC2 Rap1B BODIPY-GDP exchange, fluorescence; series mostly up to 112 µM; activity, negative = inhibition: at the top concentration; also: nearly all actives have a fitted effect of over 40% in size
Text: Principle Investigator: Xiaodong Cheng Ph.D. The University of Texas Medical Branch, […], TX MLPCN Grant: NS066510 In multi-cellular eukaryotic organisms, the effects of cAMP are transduced by two ubiquitously-expressed intracellular cAMP receptors, the classic protein kinase A/cAMP-dependent protein kinase (PKA/cAPK) and the more recently discovered exchange protein directly activated by cAMP/cAMP-regulated guanine nucleotide exchange factor (EPAC/cAMP-GEF). Both PKA and EPAC are ubiquitously expressed in all tissues, and an increase in intracellular cAMP levels will lead to the activation of both PKA and EPAC. Therefore, careful dissections of the individual role and relative contribution of EPAC and PKA within the overall cAMP signaling in various model systems are critical for further elucidating the mechanism of cAMP signaling. To date no EPAC-specific antagonists and agonist, as well as isoform-specific agonists have been reported, and developing EPAC-specific pharmacological probes to determine the physiological functions that EPAC play in the overall cAMP-mediated signaling remains a major challenge within the research field. Furthermore, identified regulators of EPAC may lead to new mechanism-based therapeutic strategies specifically targeting the EPAC / cAMP-signaling components as EPAC has been implicated to play important roles in major human pathological conditions such as diabetes, heart disease, and cancer. This qHTS will be used to screen the Molecular Libraries Small Molecule Repository (MLSMR) as a concentration-titration series using the NCGC unique quantitative screening (qHTS) platform to find activators for EPAC1. In addition, this assay will also be used as a counterscreen for the EPAC2 qHTS. This fluorescent based assay is developed and validated for EPAC1 that measures exchange using EPAC effector Rap1 complex with BODIPY-GDP, a GDP analog with a tethered fluorophores. Activators are identified by monitoring the change in fluorescence signal as the exchanged free BODIPY-GDP has a reduced fluorescence compared to Rap1-bound BODIPY-GDP. Increase in signal (activation) is the desired outcome for the EPAC1 agonist while no activity in this assay is desired for the EPAC2 agonist counterscreen. Reference: [1] de Rooij, J., Zwartkruis, F. J., Verheijen, M. H., Cool, R. H., Nijman, S. M., Wittinghofer, A., and Bos, J.L. (1998) Nature 396, 474-477.
Briefly, three uL of reagents (100 nM EPAC2, 250 nM RAP1B-BODIPY-GDP, 50 uM GDP) were dispensed into a 1536-well Greiner black solid-bottom medium binding assay plate. Controls and test compounds (23 nL) were transferred to the plate via a Kalypsys pin tool equipped with a 1536-pin array. The plates were centrifuged at 1,000 rpm for 15 seconds followed by 5 minute incubation at room temperature. The assay plates were read at 5 minute intervals for 30 minutes in the ViewLux plate reader using 480nm excitation and 540nm emission filters. The results were normalized to the agonist positive control of 6.5 mM cAMP.
Potency is read from the fitted curve at half-maximal effect.

Sequence of Rap guanine nucleotide exchange factor 4 (Homo sapiens) (Q8WZA2 whole entry, looked up): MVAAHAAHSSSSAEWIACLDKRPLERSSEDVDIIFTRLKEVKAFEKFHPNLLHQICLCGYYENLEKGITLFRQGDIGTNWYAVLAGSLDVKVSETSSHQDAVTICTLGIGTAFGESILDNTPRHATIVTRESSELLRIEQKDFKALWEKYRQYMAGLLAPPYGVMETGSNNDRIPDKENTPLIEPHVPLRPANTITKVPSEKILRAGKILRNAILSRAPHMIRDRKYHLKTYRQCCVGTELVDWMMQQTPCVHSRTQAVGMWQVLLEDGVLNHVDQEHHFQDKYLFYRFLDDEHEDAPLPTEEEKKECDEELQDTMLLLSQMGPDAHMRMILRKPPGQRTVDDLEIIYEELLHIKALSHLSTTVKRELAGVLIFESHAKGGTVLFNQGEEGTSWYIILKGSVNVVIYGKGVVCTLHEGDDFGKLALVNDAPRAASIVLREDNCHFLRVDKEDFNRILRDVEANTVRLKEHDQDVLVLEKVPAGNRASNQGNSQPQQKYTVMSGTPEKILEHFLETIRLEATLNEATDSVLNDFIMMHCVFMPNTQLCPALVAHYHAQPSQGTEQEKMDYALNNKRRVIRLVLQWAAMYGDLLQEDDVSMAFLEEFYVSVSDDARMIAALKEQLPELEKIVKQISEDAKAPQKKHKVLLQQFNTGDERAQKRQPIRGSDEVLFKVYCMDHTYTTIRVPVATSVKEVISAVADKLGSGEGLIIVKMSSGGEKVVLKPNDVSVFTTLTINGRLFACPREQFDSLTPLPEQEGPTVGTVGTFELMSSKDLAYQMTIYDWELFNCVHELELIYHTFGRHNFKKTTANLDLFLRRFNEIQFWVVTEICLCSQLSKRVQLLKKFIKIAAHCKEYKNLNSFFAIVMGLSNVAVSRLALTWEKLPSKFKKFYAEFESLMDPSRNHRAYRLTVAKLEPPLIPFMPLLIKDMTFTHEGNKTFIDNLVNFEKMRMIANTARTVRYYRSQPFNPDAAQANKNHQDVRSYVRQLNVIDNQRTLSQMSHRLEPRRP

Structure (SMILES) | activity, negative = inhibition | Potency
COCCn1c(=O)c(-c2cccs2)nc2cncnc21 | 7.53% (inactive) | 
Nc1nc2c(nc(Cl)n2C2OC(CO)C(O)C2O)c(=O)[nH]1 (stereo unspecified) | -5.51% (inactive) | 
N#Cc1ccccc1-c1ccc2ncnc(NCc3cccnc3)c2c1 | -5.3% (inactive) | 
O=C(c1ccco1)N1CCC2(CC1)CCN(c1ncccn1)CC2 | -28.8% (inactive) | 
CC1OC(OCC2OC(Oc3c(-c4ccc(O)c(O)c4)oc4cc(O)cc(O)c4c3=O)C(O)C(O)C2O)[C@@H](O)C(O)C1O (stereo partly specified) | -11.8% (inactive) | 
N#Cc1ccc(CN2CCCC3(CCN(C(=O)c4ccco4)CC3)C2)cc1 | -18.6% (inactive) | 
O=C(/C=C/c1cccc(F)c1)NC1CC1 | 28.6% (inactive) | 
O=S(O)CNc1ccc(S(=O)(=O)c2ccc(NCS(=O)O)cc2)cc1 | -29.8% (inactive) | 
NCCC(=O)c1ccccc1N | -11% (inactive) | 
COc1ccc2c(c1)CCc1cnc(-n3ncc(C(=O)NCCN4CCOCC4)c3C)nc1-2 | -24.8% (inactive) | 
O=C(Nc1cccc(F)c1)N1CC2(CCN(C(=O)c3csnn3)CC2)C1 | -28.5% (inactive) | 
Cc1ccc(-c2ncc(Cl)cc2-c2ccc(S(C)(=O)=O)cc2)cn1 | -7.74% (inactive) | 
CCS(=O)(=O)N(C)[C@@H]1c2cc(C#N)ccc2OC(C)(C)[C@H]1O | -18.9% (inactive) | 
Oc1c(Cl)cc(Cl)c(Cl)c1Cc1c(O)c(Cl)cc(Cl)c1Cl |  | 44.7 µM (active) and inactive
N#Cc1cccc(-c2ccc3ncnc(NCc4cccs4)c3c2)c1 | -7.28% (inactive) | 
O=c1c(O)c(Br)ccc2c(Br)c(O)c(O)c(O)c12 | 6.67% (inactive) | 
CN(C)c1ccc(-c2nc(NCCN3CCOCC3)c3ccccc3n2)cc1 | -15% (inactive) | 
CCCC1C(=O)N2C(N(C)C)=Nc3ccc(C)cc3N2C1=O (stereo unspecified) | -16.8% [at 56.6 µM] (inactive) | 
CC(=O)OCC(=O)C1CCC2C3CCC4=CC(=O)CC[C@@]4(C)C3CC[C@]12C (stereo partly specified) | -10.5% (inactive) | 

Structure (SMILES) | activity, negative = inhibition | Potency
COC1C[C@@H](O[C@@H]2C(C)C(=O)OC(C)C(C)C(O)C(C)C(=O)[C@@]3(CO3)CC(C)C(OC3OC(C)CC(N(C)C)C3O)C2C)OC(C)[C@@H]1O (stereo partly specified) | -7.54% (inactive) | 
C=CC1(C)CC(=O)C2(O)C(C)(O1)C(OC(C)=O)C(O)C1C(C)(C)CCC(O)C12C (stereo unspecified) | -12.8% (inactive) | 
CS(=O)(=O)Nc1cccc(-c2cncnc2Nc2ccccc2)c1 | -7.64% (inactive) | 
COc1ccc2[nH]cc(CCNc3ncnc4ccc(-c5ccc(C(=O)N(C)C)cc5)cc34)c2c1 | -29.6% (inactive) | 
COc1ccc2c(c1)CCc1cnc(-n3ncc(C(=O)NCc4cccnc4)c3C3CC3)nc1-2 | 6.6% (inactive) | 
FC(F)(F)c1cccc(-c2cn[nH]c2C2CCCN(Cc3cccn3-c3ccccn3)C2)c1 (stereo unspecified) | -16.2% (inactive) | 
Cc1nc2cnc(N3CCNCC3)nc2n(Cc2ccc(F)cc2)c1=O | -4.79% (inactive) | 
Oc1cc2c(cc1O)CN(C(=S)NCCc1ccc(Cl)cc1)CCC2 |  | 56.2 µM (active) and inactive
COC(=O)C1CCCCN1Cc1ccc2c(c1)CN(Cc1cc(OC)c3c(c1)OCO3)CCO2 (stereo unspecified) | -25.8% (inactive) | 
CN(C)CCc1c[nH]c2ccc(Cn3cncn3)cc12 | -7.05% (inactive) | 
COc1ccc2c(=O)cc(-c3ccccc3)oc2c1O | -30.4% (inactive) | 
CC(C)(C)c1ccc(C(=O)C[N+]2(C)CCCc3ccccc32)cc1 (stereo unspecified) | -5.47% (inactive) | 
COc1ccccc1CNc1ncnc2ccc(-c3ccc4c(c3)OCO4)cc12 | -17.6% (inactive) | 
O=C(Oc1cc(OC(=O)c2ccccc2)c2c(c1)OC(c1ccc(OC(=O)c3ccccc3)c(OC(=O)c3ccccc3)c1)[C@@H](OC(=O)c1ccccc1)C2)c1ccccc1 (stereo partly specified) | -3.26% (inactive) | 
C/C(Nc1ccc2oc(=O)ccc2c1)=C1/C(=O)CC2[C@@H]1C2(C)C (stereo partly specified) | 25% (inactive) | 
COc1cc(-c2cccnc2)cc2c1OCCN(C(=O)Cc1csc(C)n1)C2 | -11.1% (inactive) | 
COc1cccc(CN2CCC3(CC2)c2ccccc2[C@@H](NC(=O)c2ccccc2OC)[C@@H]3O)c1 | -1.55% (inactive) | 
COc1cc(=O)n2c(c1C(=O)NCc1ccco1)CCN(Cc1ccccc1)CC2 | -24.9% (inactive) | 
COC1(C2=NCCN2)COc2ccccc2O1 (stereo unspecified) | -22% (inactive) | 

Structure (SMILES) | activity, negative = inhibition | Potency
COC(=O)c1c(OCc2ccc(F)cc2)cc(=O)n2c1CCN(Cc1ccc3cccnc3c1)CC2 | -20.7% (inactive) | 
Cn1cc(-c2nc3cnc(N4CCNCC4)nc3n(CCC#N)c2=O)c2ccccc21 | -18.2% (inactive) | 
COc1ccc2[nH]cc(CCNc3nc(-c4cccc(NS(C)(=O)=O)c4)nc4ccccc34)c2c1 | -18.1% (inactive) | 
CC[C@H](C)CCCCC(=O)N[C@@H](CCN)C(=O)N[C@H](C(=O)N[C@@H](CCN)C(=O)N[C@H]1CCNC(=O)[C@@H]([C@H](C)O)NC(=O)[C@H](CCN)NC(=O)[C@H](CCN)NC(=O)[C@H](CC(C)C)NC(=O)[C@@H](CC(C)C)NC(=O)[C@H](CCN)NC1=O)[C@@H](C)O (X4-[Dab]T[Dab][Dab][Dab][dL]L[Dab][Dab][dT]; lactam 4-C) | -25.8% [at 56.6 µM] (inactive) | 
COc1ccc(-c2nc3cnc(N(C)C)nc3n(Cc3cccs3)c2=O)cc1 |  | inactive
Cc1nc2cnc(Nc3ccccc3)nc2n(C[C@H]2CCCO2)c1=O | -3.7% (inactive) | 
O=C(C(=O)N1CCOc2ccc(CN3CCN(Cc4ccccn4)CC3)cc2C1)c1ccccc1 | -2.87% (inactive) | 
C/C=C/C=N/NC(=O)c1ccncc1 | -17.4% (inactive) | 
CC(C)NC(=O)N1CCC2(CC1)CCN(C(=O)c1cccn1C)CC2 | -21.4% (inactive) | 
Nc1nc2c(ncn2[C@@H]2O[C@H](COP(=O)(O)OP(=O)(O)OP(=O)(O)O)[C@@H](O)C2O)c(=O)[nH]1 (stereo partly specified) | 13.3% (inactive) | 
COc1ccc2[nH]cc(CCNc3ncnc4ccc(-c5ccccc5CN(C)C)cc34)c2c1 |  | inactive
Cc1ccc2c(C)nc(N3CCCC(C(=O)NC(C)(C)CO)C3)nc2c1 (stereo unspecified) | -14.6% (inactive) | 
CC(C)[C@@H]1NC(=O)[C@H](Cc2ccccc2)NC(=O)[C@@H](CC(=O)O)NC(=O)CNC(=O)[C@H](CCCNC(=N)N)NC1=O | -3.61% (inactive) | 
CN[C@@H]1[C@H](O[C@H]2[C@H](O[C@H]3[C@H](O)[C@@H](O)[C@H](N=C(N)N)[C@@H](O)[C@@H]3N=C(N)N)O[C@@H](C)[C@]2(O)CO)O[C@@H](CO)[C@H](O)[C@H]1O | -7.91% (inactive) | 
Cc1cnc(CNc2cc(-c3c(C)noc3C)ncn2)cn1 | -8.53% (inactive) | 
NC1CCN(O)C1=O (stereo unspecified) | 9.16% (inactive) | 
c1cncc(-c2nc(N3CCNCC3)c3ccccc3n2)c1 | -21.5% (inactive) | 
COc1ccc(CN2[C@@H](CC(=O)O)c3cc(F)ccc3S2(=O)=O)cc1 | -3.22% (inactive) | 
